# Results from PubChem BioAssay (NCATS).
# Unmarked numbers belong to inactive results. Results filed as inconclusive are left out. A call without a number means that no potency is given here. The source made the active and inactive calls. Calls follow the shape of the dose curve; as a rule, active = well fitted curve in the direction sought with a large enough effect; inconclusive = small, poorly fitted or top-dose-only effect, or another doubt; inactive = no such curve, though single readings can be large; an effect the other way counts as inactive or inconclusive. Residues, ends and D or L forms follow the SMILES beside them. *: point of attachment. Cbz = O=C(OCc1ccccc1)*
# How the values were obtained:
# [1] = biological target: Arylsulfatase A (Homo sapiens) (UniProt P15289); assay: qHTS screen for enhancers of Arylsulfatase A (ASA1): LOPAC Validation Assay (AID 720538); also: potency is read from the fitted curve at half-maximal effect
# Method in brief: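 MLD patient fibroblasts (SV40, ASA-I179S), 1536-well; adhere 6 hrs; cpd 48h, 37 degree C, 5% CO2; pNCS 0.5mM final in lysis buffer, 14h RT; stop 1N NaOH final; fluor. Ex525/Em598.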
# [2] = qHTS for compounds that reverse cellular toxicity of Amyloid beta (A-beta) peptide in yeast: LOPAC Validation Assay (AID 720559)
# Method in brief: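 Medium dispensed, compounds pinned, A-beta yeast suspension added; plates held at 30 C for 48 hr; absorbance measured at 600 nm to gauge growth; values scaled between DMSO and FeCl3/clioquinol (equimolar) controls.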
# [3] = qHTS for Activators of Parkin Expression: LOPAC Validation Assay (NLuc Reporter) (AID 720572)
# Method in brief: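 Neuronal line stably carrying a FLuc/NLuc coincidence reporter under the Parkin promoter, seeded 24 h, then dosed in 7-point series for 24 h at 37 C. NLuc luminescence read after FLuc; normalized to DMSO and positive control (100%).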
# [4] = qHTS for Activators of Parkin Expression: LOPAC Validation Assay (FLuc Reporter) (AID 720573)
# Method in brief: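 Cells seeded, 24 h; compounds pinned, 7-pt dose response; 24 h at 37 C/5% CO2; volume reduced; FLuc reagent 10 min RT; luminescence read. Normalization: DMSO = 0, positive control = 100%.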
# [5] = biological target: T1, Hexokinase-4 (Homo sapiens) + Glucokinase regulatory protein (Homo sapiens) (UniProt P35557+Q14397); assay: qHTS assay for inhibitors of recombinant human GCK-GKRP interaction: Diaphorase-coupled assay (AID 743205)
# Method in brief: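 25 mM Hepes pH 7.6, 5 mM glucose, 0.4 mM ATP, 4 U/ml G6PDH; 10 nM each GST-GCK/FLAG-GKRP. Kinetic fluorescence read, 1/min × 30 min. Normalized: DMSO ± enzyme = max/min.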
# [6] = biological target: T1, Hexokinase-4 (Homo sapiens) + Glucokinase regulatory protein (Homo sapiens); assay: qHTS assay for inhibitors of recombinant human GCK-GKRP interaction: ADP-Glo assay (AID 743206)
# Method in brief: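 GST-GCK and FLAG-GKRP (15 nM each in the dispensed mix, with 2 uM S6P) react with 0.4 mM ATP and 5 mM glucose (final) in Hepes pH 7.6 for 60 min at room temperature. ADP is measured by ADP-Glo luminescence.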
# [7] = biological target: T1, Hexokinase-4 (Homo sapiens) + Glucokinase regulatory protein (Homo sapiens); assay: qHTS assay for inhibitors of recombinant human GCK-GKRP interaction: HTRF assay (AID 743207)
# Method in brief: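 5 nM GST-GCK + 5 nM FLAG-GKRP + 2 uM S6P, pH 7.1 buffer (25 mM Hepes, 2 mM MgCl2, 25 mM KCl, 1 mM DTT, Tween/BSA); pin-transferred cpd; anti-FLAG XL665/anti-GST K; 60 min RT; HTRF.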
# [8] = qHTS Assay for Identifying Gametocytocidal Compounds (AID 743244); also: potency is read from the fitted curve at half-maximal effect;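 as to max response: actives lower the fluorescent signal which means gametocytes are killed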; conditions: P. falciparum 3D7 stage III-V gametocytes, alamarBlue, 72 h; max response: hits give low values
# Method in brief: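 In this qHTS viability screen, late-stage 3D7 gametocytes are incubated with compound for 72 h, then with alamarBlue for 24 h; reduced resorufin fluorescence marks killing.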
# Sequence of Arylsulfatase A (Homo sapiens) (P15289 whole entry, looked up): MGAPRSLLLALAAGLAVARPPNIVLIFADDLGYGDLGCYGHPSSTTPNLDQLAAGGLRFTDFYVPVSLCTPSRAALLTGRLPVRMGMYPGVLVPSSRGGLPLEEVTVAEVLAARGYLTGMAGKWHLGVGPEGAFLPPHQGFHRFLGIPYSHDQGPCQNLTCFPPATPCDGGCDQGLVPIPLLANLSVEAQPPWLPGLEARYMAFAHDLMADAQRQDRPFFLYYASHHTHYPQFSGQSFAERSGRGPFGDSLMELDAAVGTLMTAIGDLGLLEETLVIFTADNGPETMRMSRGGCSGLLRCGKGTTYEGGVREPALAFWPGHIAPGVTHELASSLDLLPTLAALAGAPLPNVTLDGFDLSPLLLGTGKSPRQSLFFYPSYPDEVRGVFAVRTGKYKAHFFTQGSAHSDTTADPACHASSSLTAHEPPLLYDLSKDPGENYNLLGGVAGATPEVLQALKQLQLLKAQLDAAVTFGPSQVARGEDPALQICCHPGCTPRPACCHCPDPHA
# T1 sequence (P35557 whole entry, looked up): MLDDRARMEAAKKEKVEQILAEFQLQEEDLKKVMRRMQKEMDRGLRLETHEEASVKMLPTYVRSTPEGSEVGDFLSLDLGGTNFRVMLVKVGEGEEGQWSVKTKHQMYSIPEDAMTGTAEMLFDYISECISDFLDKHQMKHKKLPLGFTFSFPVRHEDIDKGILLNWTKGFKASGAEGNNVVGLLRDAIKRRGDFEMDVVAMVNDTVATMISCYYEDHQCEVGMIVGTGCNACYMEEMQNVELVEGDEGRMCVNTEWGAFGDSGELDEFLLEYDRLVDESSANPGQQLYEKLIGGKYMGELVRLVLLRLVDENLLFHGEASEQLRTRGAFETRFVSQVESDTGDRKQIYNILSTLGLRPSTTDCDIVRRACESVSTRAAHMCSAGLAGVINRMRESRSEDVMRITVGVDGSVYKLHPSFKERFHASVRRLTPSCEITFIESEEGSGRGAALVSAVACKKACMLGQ
# T1 sequence (Q14397 whole entry, looked up): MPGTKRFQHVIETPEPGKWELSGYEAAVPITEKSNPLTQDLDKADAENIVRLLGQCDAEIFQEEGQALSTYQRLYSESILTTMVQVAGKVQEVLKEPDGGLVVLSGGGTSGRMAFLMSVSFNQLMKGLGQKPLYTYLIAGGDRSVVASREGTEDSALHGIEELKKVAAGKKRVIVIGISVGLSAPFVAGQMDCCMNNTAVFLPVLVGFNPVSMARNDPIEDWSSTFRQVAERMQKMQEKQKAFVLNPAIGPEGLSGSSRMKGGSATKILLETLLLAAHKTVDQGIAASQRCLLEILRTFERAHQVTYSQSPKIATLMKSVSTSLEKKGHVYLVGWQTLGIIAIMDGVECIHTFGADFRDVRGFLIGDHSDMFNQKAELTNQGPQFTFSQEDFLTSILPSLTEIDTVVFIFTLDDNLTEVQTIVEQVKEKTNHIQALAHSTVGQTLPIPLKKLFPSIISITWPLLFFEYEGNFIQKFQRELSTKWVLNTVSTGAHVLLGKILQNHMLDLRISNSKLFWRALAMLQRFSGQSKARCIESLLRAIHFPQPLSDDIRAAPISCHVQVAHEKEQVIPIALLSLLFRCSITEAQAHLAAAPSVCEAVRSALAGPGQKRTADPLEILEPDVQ
SMILES,Potency [1],outcome [2],Potency [3],Potency [4],Potency [5],Potency [6],Potency [7],max response [8] [%],Potency [8]
CCCCCC[C@@H]([C@@H](C)O)n1cnc2c(N)ncnc21,inactive,inactive,inactive,inactive,inactive,inactive,inactive,12,
COc1cc(C(O)C(=O)O)ccc1O (stereo not given),inactive,inactive,inactive,inactive,inactive,inactive,inactive,20.3,
NCCCNCCCCNCCCN,inactive,inactive,inactive,inactive,inactive,inactive,inactive,28.9,
CCCCCC(O)CCCC(=O)O (stereo not given),inactive,inactive,inactive,inactive,inactive,inactive,inactive,-4.98,
CC(C)NCC(O)COc1ccc(CC(N)=O)cc1 (stereo not given),inactive,inactive,inactive,inactive,inactive,inactive,inactive,27.5,
CCSC(=N)N,inactive,inactive,inactive,inactive,inactive,inactive,inactive,12.9,
CNc1ncnc2c1ncn2[C@H]1C[C@H](OP(=O)(O)O)[C@@H](COP(=O)(O)O)O1,inactive,inactive,inactive,inactive,inactive,inactive,inactive,21.7,
CC(O)C(O)[C@H]1CNc2nc(N)[nH]c(=O)c2N1 (stereo not given in full),inactive,inactive,inactive,inactive,inactive,inactive,inactive,8.13,
CC(C)[C@H](NC(=O)OCc1ccccc1)C(=O)N[C@H](C=O)Cc1ccccc1 (Cbz-Val-Phe-aldehyde),inactive,inactive,inactive,inactive,inactive,inactive,inactive,7.9,
NCCC1CCCC(CCN)N1 (stereo not given),inactive,inactive,inactive,inactive,inactive,inactive,inactive,30.6,
CN[C@H](CC(=O)O)C(=O)O,inactive,inactive,inactive,inactive,inactive,inactive,inactive,19.8,
c1ccc2nc(C3=NCCN3)ccc2c1,inactive,inactive,inactive,inactive,inactive,inactive,inactive,12,
c1ccc(C(NCCNC(c2ccccc2)c2ccccc2)c2ccccc2)cc1,inactive,inactive,inactive,inactive,inactive,inactive,inactive,-2.86,
O=C(OCCN1CCOCC1)C1(c2ccccc2)CCCCC1,inactive,inactive,inactive,inactive,inactive,inactive,inactive,16.2,
O=c1[nH]ccc2c(O)cccc12,inactive,inactive,inactive,inactive,inactive,inactive,inactive,22.6,
N=C(N)c1ccc(N)cc1,inactive,inactive,inactive,inactive,inactive,inactive,inactive,-4.7,
COc1cccc(OC)c1OCCNCC1CSc2ccccc2O1 (stereo not given),1070 nM (active),inactive,inactive,inactive,inactive,inactive,inactive,8.7,
N=C(N)c1ccc(OCCCCCOc2ccc(C(=N)N)cc2)cc1 (tested in a mixture with another compound),inactive,inactive,inactive,inactive,inactive,inactive,inactive,,562 nM (active)
Cc1nc(N=Nc2ccc(C(=O)O)cc2)c(COP(=O)(O)O)c(C=O)c1O,inactive,inactive,inactive,inactive,inactive,inactive,inactive,5.37,
COc1ccccc1N1CCN(CCCCNC(=O)c2ccc3ccccc3c2)CC1,inactive,inactive,inactive,inactive,inactive,inactive,inactive,17.6,
CC(N)(C(=O)O)c1ccc(C(=O)O)cc1 (stereo not given),inactive,inactive,inactive,inactive,inactive,inactive,inactive,12,
CN1CCN(c2nc3cc(C(F)(F)F)ccc3n3cccc23)CC1,inactive,inactive,inactive,inactive,inactive,inactive,inactive,14.6,
O=c1cc(-c2ccccc2F)[nH]c2cc3c(cc12)OCO3,inactive,inactive,inactive,inactive,inactive,inactive,inactive,15.8,
O=C1C2C=CC=CC2=NC(=S)N1CCN1CCC(=C(c2ccc(F)cc2)c2ccc(F)cc2)CC1 (stereo not given),inactive,inactive,inactive,inactive,inactive,inactive,inactive,2.83,
OC[C@H]1NC[C@@H](O)[C@@H]1O,inactive,inactive,inactive,inactive,inactive,inactive,inactive,20.9,

SMILES,Potency [1],outcome [2],Potency [3],Potency [4],Potency [5],Potency [6],Potency [7],max response [8] [%],Potency [8]
COc1ccccc1N1CCN(CCCNc2c(C)c(=O)n(C)c(=O)n2C)CC1,inactive,inactive,inactive,inactive,inactive,inactive,inactive,-1.96,
CC(=O)N[C@@H](Cc1c[nH]c2ccccc12)C(=O)OCc1cc(C(F)(F)F)cc(C(F)(F)F)c1,inactive,inactive,inactive,inactive,inactive,inactive,inactive,12,
CCn1c(=O)[nH]c2cc(Cl)c(Cl)cc21,inactive,inactive,inactive,inactive,inactive,inactive,inactive,24.6,
CC(=O)/C(C)=N/O,inactive,inactive,inactive,inactive,inactive,inactive,inactive,-4.63,
O=c1ccc2c(OCCCCc3ccccc3)c3ccoc3cc2o1,inactive,inactive,inactive,inactive,inactive,inactive,inactive,10.3,
Cn1c(=O)[nH]c2ncn(C)c2c1=O,inactive,inactive,inactive,inactive,inactive,inactive,inactive,2.01,
N[C@H](C(=O)O)[C@H]1C[C@@H]1C(=O)O,inactive,inactive,inactive,inactive,inactive,inactive,inactive,18.4,
NCCS(=O)O,inactive,inactive,inactive,inactive,inactive,inactive,inactive,18,
N=S(=O)(O)Cc1noc2ccccc12,inactive,inactive,inactive,inactive,inactive,inactive,inactive,7.99,
CNc1cc(NS(=O)(=O)c2ccc(N)cc2)nc(NC)n1,inactive,inactive,inactive,inactive,inactive,inactive,inactive,12.8,
N[C@@H](CCC(=O)N[C@H](CSN=O)C(=O)NCC(=O)O)C(=O)O,inactive,inactive,inactive,inactive,inactive,inactive,inactive,16.7,
COc1cc2c(CCNC(C)=O)c[nH]c2cc1O,37900 nM (active),inactive,inactive,inactive,inactive,inactive,inactive,18.4,
[N-]=[N+]=Nc1ccc(C(=O)CSC[C@H](NC(=O)CC[C@H](N)C(=O)O)C(=O)NCC(=O)O)cc1,inactive,inactive,inactive,inactive,inactive,inactive,inactive,27,
CC[C@H](NC(=O)c1c(C)c(-c2ccccc2)nc2ccccc12)c1ccccc1,inactive,inactive,inactive,inactive,inactive,inactive,inactive,5.87,
NC1C=CC=C(C(=O)O)C1 (stereo not given),inactive,inactive,inactive,inactive,inactive,inactive,inactive,-5.22,
CN1CCC2(CCN3CCc4c(oc5ccccc45)C3C2)N(C)C1=O (stereo not given),inactive,inactive,inactive,inactive,inactive,inactive,inactive,28.4,
Nc1ccc2c3c(cccc13)C(=O)NC2=O,4260 nM (active),inactive,inactive,inactive,inactive,inactive,inactive,4.5,
O=c1ccn([C@@H]2O[C@H](COP(=O)(O)OP(=O)(O)O)[C@@H](O)[C@H]2O)c(=O)[nH]1,inactive,inactive,inactive,inactive,inactive,inactive,inactive,17.2,
C=CCNc1ncnc2ccc(Br)cc12,inactive,inactive,inactive,inactive,inactive,inactive,inactive,27.4,
CC(N)(Cc1ccc(O)c(O)c1)C(=O)O (stereo not given),inactive,inactive,inactive,inactive,inactive,inactive,inactive,8.06,
CC(N)=NCCCC[C@@H](N)C(=O)O,inactive,inactive,inactive,inactive,inactive,inactive,inactive,25.1,
O=C(O)c1cc2cc(F)ccc2[nH]1,inactive,inactive,inactive,inactive,inactive,inactive,inactive,5.51,
C[C@@]1(C2CCCC2)Cc2cc(OCC(=O)O)c(Cl)c(Cl)c2C1=O,inactive,inactive,inactive,inactive,inactive,inactive,inactive,33.9,
CC(/C=C/c1cccc(Oc2ccc(F)cc2)c1)N(O)C(N)=O (stereo not given),inactive,inactive,inactive,inactive,inactive,inactive,inactive,13.8,
N[C@@H](Cc1ccc(O)c(I)c1)C(=O)O,inactive,inactive,inactive,inactive,inactive,inactive,inactive,31.3,
